Potency and affinity values are given separately. Activity calls are given as the source filed them. No rule for the calls is given here.
These compounds were tested against Beta-2 adrenergic receptor (Homo sapiens) (UniProt P07550) (assay: ADRB2 activation measured by internalization – cell-based, FAP fluorogen, flow cytometry, cherry pick 1, dose response (AID 588763)). Settings: AM2.2-beta2AR cells, 90 min; series mostly up to 33 µM.
Sequence of Beta-2 adrenergic receptor (Homo sapiens) (P07550 whole entry, looked up): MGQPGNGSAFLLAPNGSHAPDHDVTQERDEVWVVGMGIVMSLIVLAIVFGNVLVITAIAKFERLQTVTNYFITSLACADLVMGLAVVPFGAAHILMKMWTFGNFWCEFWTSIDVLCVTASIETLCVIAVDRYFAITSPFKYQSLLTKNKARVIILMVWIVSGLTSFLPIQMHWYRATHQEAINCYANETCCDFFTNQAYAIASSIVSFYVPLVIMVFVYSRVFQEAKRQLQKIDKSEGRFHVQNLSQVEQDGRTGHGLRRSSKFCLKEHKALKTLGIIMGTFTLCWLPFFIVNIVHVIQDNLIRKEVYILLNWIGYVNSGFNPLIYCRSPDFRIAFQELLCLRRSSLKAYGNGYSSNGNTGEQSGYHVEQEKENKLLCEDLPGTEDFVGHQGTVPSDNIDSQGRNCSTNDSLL

outcome, inactive:
Cc1cccc(-c2nnc(SCc3nc4ccccc4[nH]3)n2Cc2ccco2)c1
CC(C)CNc1ncnc2c1sc1nc(N3CCOCC3)c3c(c12)CC(C)(C)OC3
CSc1ccc(CCNC(=O)C2CCN(c3nnc(-n4cccc4)s3)CC2)cc1
Cc1cnn(-c2nc(-c3ccccc3)cc(-c3ccccc3)n2)c1
O=C(CCn1c(=O)[nH]c2ccsc2c1=O)NCc1ccc(F)cc1
COc1ccc(NC(=O)c2cccc(N3C(=O)c4cccc([N+](=O)[O-])c4C3=O)c2)cc1
Cc1ccc(NC(=O)c2cc(N3C(=O)C=CC3=O)ccc2N2CCOCC2)cc1
Cn1nnnc1Sc1ncnc2scc(-c3cc4ccccc4o3)c12
Cc1ccc(-c2nnc(SCc3nc4ccccc4[nH]3)n2Cc2ccco2)cc1
CSc1nc(SCCO)c2sc3nc(-c4ccco4)c4c(c3c2n1)CC(C)(C)OC4
CCN(CC)CCNc1ncnc2c1sc1nc(N3CCCC3)c3c(c12)CC(C)(C)OC3
CCOc1ccc(CNC(=O)C2CCN(c3nnc(C)c4c(C)n(-c5ccc(C)cc5)nc34)CC2)cc1
COc1cccc(OC)c1C(=O)Nc1ccc(NC(=O)c2ccco2)cc1
CCOc1ccc(NC(=O)Cn2nnc(-c3ccccc3NC(=O)C3CC3)n2)cc1
CCOC(=O)c1ccc(NC(=O)Cn2nnc(-c3ccccc3C)n2)cc1
COc1ccccc1-c1cc(C(F)(F)F)nc(S(=O)(=O)CCCC(=O)N2CCCCC2C)n1 (stereo not drawn)
COC(=O)[C@@H](NC(=O)c1cc(COc2cncc(Cl)c2)on1)c1ccccc1
c1ccc(-c2nnc(SCc3nc4ccccc4[nH]3)n2Cc2ccco2)cc1
COc1ccc(N2CCN(C(=O)CN(C)S(=O)(=O)c3cc(C)ccc3OC)CC2)cc1
N=c1n(CC(=O)c2ccc([N+](=O)[O-])cc2)c2ccccc2n1Cc1ccccc1
O=C(Nc1ccccc1C(=O)O)c1cccc(N2C(=O)c3ccccc3C2=O)c1
O=C(c1ccc(OC2CCN(Cc3cccc(OCCO)c3)CC2)cc1)N1CCCC1
O=C(c1ccc(-c2nnc(Nc3ccccc3)c3ccccc23)cc1)N1C[C@H]2C[C@H](C1)c1cccc(=O)n1C2
N=c1n(Cc2ccc(Cl)cc2)c2ccccc2n1CC(O)COc1ccccc1 (stereo not drawn)
COC(=O)c1ccc(CNC(=O)c2cc(COc3cncc(Cl)c3)on2)cc1
COc1ccccc1N1CCN(C(=O)CN(C)S(=O)(=O)c2cc(C)ccc2OC)CC1
COc1ccc(OC)c(S(=O)(=O)N(C)CC(=O)N2CCN(c3ccccc3)CC2)c1
COC(=O)c1ccc(CN2CCC(Oc3ccc(C(=O)N4CCCCC4)cc3)CC2)cc1
O=C(Nc1ccc2nc(-c3cccs3)c(-c3cccs3)nc2c1)N1CCOCC1
CC(NCCc1ccc(O)cc1)C(O)c1ccc(O)cc1 (stereo not drawn)
CC(C)NCC(O)c1cc(O)cc(O)c1 (stereo not drawn)
COc1ccc(C(CCNCc2ccc(OC(C)C)cc2)c2ccccc2OC)cc1 (stereo not drawn)
COc1cccc(CN2CCC(Oc3ccc(C(=O)N4CCCCC4)cc3)CC2)c1

From PubChem BioAssay AID588763 (NMMLSC, 2011)
